# Measurements published in PubChem BioAssay (NCATS).
# Results filed as inconclusive are left out. The source made the active and inactive calls. Calls come from the whole dose curve; as a rule, active = well fitted inhibition curve with a large enough effect in the repeat runs; inconclusive = weak or mixed curves; inactive = no such curve, though single readings can be large or run the other way.
# Molecular target: Cytochrome P450 3A4 (Homo sapiens) (UniProt P08684)
# Assay: Cytochrome P450 family 3 subfamily A member 4 (CYP3A4) small molecule antagonists: luciferase qHTS assay (AID 1645841); note: nearly all actives have a fitted effect of over 45% in size
# Details: P450-Glo CYP3A4 enzyme assay, luciferin luminescence; series mostly up to 57.4 µM
# Procedure: National Center for Advancing Translational Sciences [NCATS]
# Cytochrome P450 (CYP) enzymes are membrane-bound hemeproteins that play a key role in metabolism of drugs and xenobiotics. Assaying the effect of chemicals on CYP isozymes is useful to minimize the adverse drug reactions and toxicities in drug development process. Chemical compounds were tested for their effect on CYP enzyme activities by using P450-Glo (TM) screening systems (Promega Corporation, Madison, WI). These systems provide a luminescent method containing proluciferin substrates and are converted to luciferin products by CYP isozymes. The luciferin products formed are detected with a luciferin detection reagent, and the amount of light produced is proportional to CYP activity. P450-Glo (TM) CYP3A4 screening system (Catalog. No. V9910) was used to detect the compounds that interfere in CYP3A4 activity. The positive control compound used for CYP3A4 assay is ketoconazole (Sigma-Aldrich, St. Louis, MO).
# Two ul of enzyme-substrate mix was dispensed into medium binding white/solid 1536-well plates (Greiner Bio-One North America Inc., Monroe, NC) using a Flying Reagent Dispenser (FRD, Aurora Discovery, San Diego, CA). Test compounds dissolved in DMSO and positive control (ketoconazole) were transferred to the assay plates at 23 nl using a Pintool station (Wako, San Diego, CA). The assay plates were incubated at room temperature for 10 min. Then 2 ul of NADPH regeneration solution was added to each well of the assay plates using an FRD and incubated at room temperature for 1 h. The reaction was stopped by adding 4 ul of detection reagent using an FRD and after 20 min incubation at room temperature, the luminescence signal was measured using a ViewLux plate reader (Perkin Elmer, Shelton, CT). Data were expressed as relative luminescence units.
# Sequence of Cytochrome P450 3A4 (Homo sapiens) (P08684 whole entry, looked up): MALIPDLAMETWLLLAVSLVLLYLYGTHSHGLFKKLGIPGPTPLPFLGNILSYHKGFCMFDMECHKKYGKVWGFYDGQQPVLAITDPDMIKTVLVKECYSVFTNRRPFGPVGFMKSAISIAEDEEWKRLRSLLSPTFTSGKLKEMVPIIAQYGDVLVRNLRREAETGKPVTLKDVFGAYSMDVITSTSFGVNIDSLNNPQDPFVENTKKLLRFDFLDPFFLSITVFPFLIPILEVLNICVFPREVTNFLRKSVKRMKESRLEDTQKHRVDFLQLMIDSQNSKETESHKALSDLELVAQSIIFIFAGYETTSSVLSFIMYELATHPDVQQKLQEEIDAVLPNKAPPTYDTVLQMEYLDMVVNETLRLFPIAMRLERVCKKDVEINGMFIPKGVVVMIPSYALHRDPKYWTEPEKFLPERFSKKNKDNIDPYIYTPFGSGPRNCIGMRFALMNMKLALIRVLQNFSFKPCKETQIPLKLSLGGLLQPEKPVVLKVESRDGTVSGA
row,Compound,outcome
1,O=C(OC1C[C@H]2CC[C@@H](C1)[N+]21CCCC1)C(O)(c1ccccc1)c1ccccc1 (stereo not given in full),inactive
2,Cc1cc(=O)c2c(O)c3c(O)cc(=O)c4c3c3c(cc(O)c1c23)C(C)(C)C=4O,inactive
3,Cc1ccc(C)c(OCCCC(C)(C)C(=O)O)c1,inactive
4,CCCS(=O)c1ccc2nc(NC(=O)OC)[nH]c2c1 (stereo not given),inactive
5,O=C(O)c1cn(-c2ccc(F)cc2)c2cc(N3CCNCC3)c(F)cc2c1=O,inactive
6,CS(=O)(=O)OCCCCOS(C)(=O)=O,inactive
7,CCC[C@@H]1C[C@@H](C(=O)N[C@@H]([C@H]2O[C@H](SC)[C@H](O)[C@@H](O)[C@H]2O)[C@@H](C)O)N(C)C1,inactive
8,CN(C)c1ccc(O)c2c1C[C@H]1C[C@H]3[C@H](N(C)C)C(=O)C(C(N)=O)=C(O)[C@@]3(O)C(=O)C1=C2O,inactive
9,CC(=O)NC[C@H]1CN(c2ccc(N3CCOCC3)c(F)c2)C(=O)O1,inactive
10,COc1cc(Nc2c(C#N)cnc3cc(OCCCN4CCN(C)CC4)c(OC)cc23)c(Cl)cc1Cl,inactive
